Results filed as inconclusive are left out. Calls of active or inactive are those of the source. Unless noted, calls come from the whole dose curve; as a rule, active = well fitted curve in the direction sought with a large enough effect; inconclusive = small, poorly fitted or top-dose-only effect, or another doubt; inactive = no such curve, though single readings can be large; an effect the other way counts as inactive or inconclusive.
Tests used:
[1] = Cell Viability - BJ (AID 421; calls by dose curve;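 note: potency is the fitted concentration of half-maximal effect; cells exposed to compound for 40 hours at 37 °C before readout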); conditions: BJ fibroblast viability, qHTS
Procedure, shortened: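 Normal human BJ foreskin fibroblasts, 1500/well in complete medium, treated 40 hr at 37 °C. Cellular ATP by CellTiter-Glo luminescence; normalized to DMSO and 100 uM tamoxifen, AC50 from Hill fit.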

[2] = Cell Viability - Jurkat (AID 426;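 active = dose-dependent loss of cell ATP signal giving a full or clear fitted curve, ranked by lower potency value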; note: potency is the fitted concentration of half-maximal effect); conditions: qHTS
Procedure, shortened: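 Cells of the human T-cell leukemia line Jurkat (E6-1) are seeded at 5000 per well, treated with compound across a concentration range for 40 hours at 37 °C, then lysed with CellTiter-Glo; luminescence reports ATP.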

[3] = Cell Viability - Hek293 (AID 427;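 active = compounds whose dose-response curve shows a full or clear partial loss of cell viability, called from curve shape rather than a numeric limit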;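 note: potency is the fitted concentration of half-maximal effect; cells exposed to compound for 40 hours at 37 °C before reading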); conditions: qHTS
Procedure, shortened: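 HEK293 cells in complete medium were exposed to compound for 40 hr at 37 °C, then cellular ATP was read by CellTiter-Glo luminescence. Data were normalized to DMSO (basal) and 100 uM tamoxifen (100% inhibition), and AC50 came from Hill fits.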

[4] = Cell Viability - HepG2 (AID 433; calls by dose curve;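 note: potency is the fitted concentration of half-maximal effect; potency for ATP loss meaning cytotoxicity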); conditions: qHTS
Procedure, shortened: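 Read-out is luciferase-based quantitation of cellular ATP as a measure of viable HepG2 cells after 40 h treatment at 37 °C. Signal decrease is scaled between DMSO-only and 100 uM tamoxifen controls, with AC50 fitted by the Hill equation.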

[5] = Cell Viability - MRC5 (AID 434; calls by dose curve;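 note: potency is the fitted concentration of half-maximal effect; potency reflects cytotoxicity seen as loss of intracellular ATP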); conditions: MRC5 lung fibroblast viability, qHTS
Procedure, shortened: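 ATP luminescence read-out (CellTiter-Glo, 20 min RT) after 40 hr, 37 °C compound exposure of 1500 MRC5 cells/well. Data normalized to DMSO (basal) and 100 uM tamoxifen (100% inhibition); AC50 from standard Hill equation.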

[6] = Cell Viability - SK-N-SH (AID 435; calls by dose curve;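 note: potency is the fitted concentration of half-maximal effect; compound exposure lasted 40 h at 37 °C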); conditions: SK-N-SH neuroblastoma cell viability qHTS
Procedure, shortened: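 Luminescent ATP signal served as the viability read-out after 40 hours of compound treatment of human neuroblastoma SK-N-SH cells. Concentration-response data, scaled between DMSO and 100 uM tamoxifen, gave AC50 values by standard Hill modeling.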

[7] = molecular target: Mitogen-activated protein kinase 10 (Mus musculus) (UniProt Q61831); assay: JNK3 AlphaScreen Assay (AID 530; active = well fitted curve in either direction with a large enough effect, not every such curve was filed as active;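 note: kinase came from lysate of stimulated human HepG2 cells; signal reports phosphorylation of biotinylated GST-cJun 1-79 at Ser73 with 10 µM ATP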)
Procedure, shortened: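 Activity was read by AlphaScreen after JNK3-containing HepG2 lysate (cytokine pre-activated) phosphorylated biotinylated GST-cJun with 10 uM ATP at room temperature. Phospho-Ser73 cJun antibody with Protein-A acceptor beads provided detection.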

[8] = Cell Viability - N2a (AID 540); conditions: N2a mouse neuroblastoma cell viability; activity change, negative = cytotoxicity: at 92.2 µM (top of the series); note: potency is the fitted concentration of half-maximal effect; nearly all actives have a fitted effect of over 45% in size
Procedure, shortened: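 Cytotoxicity was scored as loss of cellular ATP in N2a cells, a mouse neuroblastoma line. Compounds are applied in a qHTS concentration series for 40 hr at 37 °C.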

[9] = Cell Viability - NIH 3T3 (AID 541); conditions: NIH 3T3 cell viability, qHTS; activity change, negative = cytotoxicity: at 92.2 µM (top of the series); note: potency is the fitted concentration of half-maximal effect; nearly all actives have a fitted effect of over 25% in size
Procedure, shortened: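 Cells seeded at 1000/well, rested 5 hr at 37 °C, then dosed and incubated 40 hr at 37 °C. CellTiter-Glo added, 20 min room temperature, luminescence read. AC50 by Hill fit.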

[10] = Cell Viability - HUV-EC-C (AID 542); note: potency is the fitted concentration of half-maximal effect; nearly all actives have a fitted effect of over 35% in size
Procedure, shortened: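 Cells were seeded at 1000 per well and incubated 5 hr at 37 °C before compound addition. After 40 hr at 37 °C, CellTiter-Glo reagent was added for 20 min and luminescence read. AC50 values came from Hill-equation modelling.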

[11] = Cell Viability - H-4-II-E (AID 543); note: potency is the fitted concentration of half-maximal effect; nearly all actives have a fitted effect of over 35% in size
Procedure, shortened: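 Cells seeded at 1500 per well and rested 5 hr; compounds added; 40 hr incubation at 37 °C; CellTiter-Glo added, 20 min at room temperature; luminescence read. Hill-equation fits gave AC50.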

[12] = Cell Viability - SH-SY5Y (AID 544); conditions: SH-SY5Y neuroblastoma cell viability; viability change, negative = cytotoxic: at 92.2 µM (top of the series); note: potency is the fitted concentration of half-maximal effect; nearly all actives have a fitted effect of over 55% in size
Procedure, shortened: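 Cells were plated at 1500 per well and allowed 5 hr at 37 °C. Compounds were added across a concentration range and incubated 40 hr at 37 °C. CellTiter-Glo was added for 20 min at room temperature before luminescence reading.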

[13] = Cell Viability - Renal Proximal Tubule (AID 545); conditions: renal proximal tubule cells viability, primary cells of rat origin; activity change, negative = cytotoxicity: at 91.7 µM (top of the series); note: potency is the fitted concentration of half-maximal effect; nearly all actives have a fitted effect of over 40% in size
Procedure, shortened: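 Luminescent ATP signal (CellTiter-Glo) served as the viability read-out after 40 hr compound exposure of freshly isolated rat proximal tubule cells at 37 °C. Concentration-dependent ATP loss was fitted with the Hill equation to give AC50.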

[14] = Cell Viability - Mesenchymal (AID 546); conditions: mesenchymal cells viability, qHTS; activity change, negative = cytotoxicity: at 91.7 µM (top of the series);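 note: potency is the fitted concentration of half-maximal effect; cells exposed to compound for 40 hours before reading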
Procedure, shortened: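 Human renal mesenchymal cells (glomerulus-derived), 1000 cells/well, 5 hr 37 °C pre-incubation; compound 40 hr, 37 °C; CellTiter-Glo, 20 min RT; luminescence; AC50 via Hill equation.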

[15] = Cellular Toxicity (caspase-3) HepG2 (AID 654); note: potency is the fitted concentration of half-maximal effect
Procedure, shortened: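 Caspase 3/7 activation in HepG2 is measured as rising luminescence after a 16 hr treatment at 37 °C. Values are scaled between DMSO basal and 100 uM tamoxifen, and AC50 is fitted with the Hill equation.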

[16] = Cellular Toxicity (caspase-3) Jurkat (AID 655); conditions: Jurkat caspase-3 activation, luminescence; caspase-3 activation: at 92.2 µM (top of the series), DMSO = 0%, tamoxifen = 100%;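 note: potency is the fitted concentration of half-maximal effect; cells exposed to compound for 16 h at 37 °C before reading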
Procedure, shortened: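 5000 Jurkat cells/well; compound 16 hr, 37 °C; Caspase-Glo 3/7 added, 20 min RT; luminescence read. Norm: DMSO = 0%, tamoxifen 100 uM = 100%. AC50, Hill model.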

[17] = Cellular Toxicity (caspase-3) BJ (AID 658); conditions: Potency: caspase-3 activation; note: potency is the fitted concentration of half-maximal effect
Procedure, shortened: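 qHTS, BJ fibroblasts, 1000 cells/well; 5 hr preincubation, 16 hr compound, 37 °C; Caspase-Glo 3/7 reagent, 1 hr RT; luminescence. DMSO = 0%, 10 uM staurosporine = 100%. Hill-equation AC50.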

[18] = Cellular Toxicity (caspase-3) NIH 3T3 (AID 666);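 note: potency is the fitted concentration of half-maximal effect; caspase signal read after 16 h compound exposure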
Procedure, shortened: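 Cells were plated at 1000 per well and incubated 5 hr at 37°C, then compound was added for 16 hr. Caspase-Glo 3/7 reagent followed for 20 min at room temperature before luminescence was read.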

[19] = molecular target: Cytochrome P450 3A4 (Homo sapiens) (UniProt P08684); assay: qHTS Assay for Activators of Cytochrome P450 3A4 (AID 885); note: nearly all actives have a fitted effect of over 65% in size
Procedure, shortened: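 Human CYP3A4 dealkylates Luciferin-PPXE to luciferin, which luciferase detection converts to light. Substrate was at its KM (25uM), buffer 200mM KPO4, reaction 60 min at RT.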

[20] = Cell Viability - LYMP2-001 (AID 921);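 note: potency is the fitted concentration of half-maximal effect; cells exposed to compound for 24 h at 37 °C; nearly all actives have a fitted effect of over 70% in size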
Procedure, shortened: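 Steps: seed 2500 lymphoblastoid cells/well; 5 hr, 37 C; add compound; 24 hr, 37 C; CellTiter-Glo reagent, 30 min room temperature; read luminescence. Concentration-response modeled by Hill equation for AC50.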

[21] = MultiTox-Fluor Cytotoxicity Assay - LYMP1-001 - Dead Cells (AID 946); note: potency is the fitted concentration of half-maximal effect
Procedure, shortened: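 LYMP1-001 lymphoblastoid cells (2500/well) treated 16 h at 37 C. Dead-cell protease cleavage of bis-AAF-R110 read at Ex/Em 485/520. Normalized to DMSO and 15 uM tetraoctylammonium bromide; AC50 from Hill fits.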

[22] = MultiTox-Fluor Cytotoxicity Assay - LYMP1-001 - Live Cells (AID 947); note: potency is the fitted concentration of half-maximal effect
[23] = Cell Viability - LYMP1-002 - Assay at 16 hr (AID 948); note: potency is the fitted concentration of half-maximal effect
Procedure, shortened: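 Seed 2500 LYMP1-002 cells per well in complete medium and hold 5 hr at 37 C. Add compound across a concentration series and incubate 16 hr at 37 C. Add CellTiter-Glo, wait 30 min at room temperature, read luminescence.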

[24] = MultiTox-Fluor Cytotoxicity Assay - LYMP1-002 - Live Cells (AID 955); note: potency is the fitted concentration of half-maximal effect
Procedure, shortened: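 Cells were seeded at 2500 per well and incubated 5 hr. Compounds were then added for 16 hr at 37 C, followed by MultiTox-Fluor reagent for 60 min at room temperature and fluorescence reading of viable-cell protease signal.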

[25] = MultiTox-Fluor Cytotoxicity Assay - LYMP1-002 - Dead Cells (AID 960); note: potency is the fitted concentration of half-maximal effect; nearly all actives have a fitted effect of over 60% in size
Procedure, shortened: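 Cells were plated, rested 5 hr, then treated with compound dilution series for 16 hr at 37 C. After adding substrate reagent and 60 min at room temperature, dead-cell protease fluorescence gave concentration-response curves fitted by the Hill equation.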

[26] = MultiTox-Fluor Cytotoxicity Assay - LYMP1-003 - Dead Cells (AID 961); note: potency is the fitted concentration of half-maximal effect; nearly all actives have a fitted effect of over 70% in size
Procedure, shortened: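 LYMP1-003 human lymphoblastoid cells (2500/well) exposed to compound 16 h at 37 C in complete medium; dead-cell protease read with bis-AAF-R110 fluorescence (Ex/Em 485/520) after 60 min at room temperature. Normalized to DMSO and 15 uM tetraoctylammonium bromide; AC50 from Hill fit.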

[27] = MultiTox-Fluor Cytotoxicity Assay - LYMP1-003 - Live Cells (AID 962); note: potency is the fitted concentration of half-maximal effect
Procedure, shortened: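 Acute cytotoxicity is scored as a drop in live-cell protease activity in human lymphoblastoid LYMP1-003 cells after 16 hr compound exposure at 37 C. AC50 values come from Hill-equation modelling of concentration-response data.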

[28] = Cell Viability - LYMP1-003 - Assay at 24 hr (AID 963); note: potency is the fitted concentration of half-maximal effect
Procedure, shortened: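 Cytotoxicity is scored as a concentration-dependent fall in ATP-linked luciferase signal in human lymphoblastoid LYMP1-003 cells treated 24 hr at 37 C in complete culture medium.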

[29] = Cell Viability - LYMP1-003 - Assay at 40 hr (AID 964); note: potency is the fitted concentration of half-maximal effect; nearly all actives have a fitted effect of over 60% in size
Procedure, shortened: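 Luminescent ATP signal (CellTiter-Glo) served as the viability read-out after 40 hr compound treatment of human lymphoblastoid LYMP1-003 cells at 37 C. Decreases in ATP were fitted with the Hill equation to give AC50.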

[30] = Cell Viability - LYMP2-003 (AID 965);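 note: potency is the fitted concentration of half-maximal effect; cells exposed to compounds for 24 h before reading; nearly all actives have a fitted effect of over 50% in size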
Procedure, shortened: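 Seed 2500 lymphoblastoid cells/well; incubate 5 hr, 37 C; add compounds; incubate 24 hr, 37 C; add CellTiter-Glo, 30 min RT; read luminescence. AC50 from Hill fit.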

[31] = Cell Viability - LYMP2-004 (AID 966); note: potency is the fitted concentration of half-maximal effect; nearly all actives have a fitted effect of over 65% in size
Procedure, shortened: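 qHTS cytotoxicity: human lymphoblastoid line, 24 hr compound treatment, 37 C, complete medium. Viability read as cellular ATP via luciferase luminescence; tetraoctylammonium bromide served as positive control.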

[32] = Cell Viability - LYMP2-005 (AID 967);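 note: potency is the fitted concentration of half-maximal effect; cells exposed to compound for 24 h at 37 °C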
Procedure, shortened: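 Acute cytotoxicity is scored as a concentration-dependent drop in intracellular ATP in human lymphoblastoid LYMP2-005 cells after 24 h compound treatment. ATP is quantified by luciferase luminescence, and AC50 is derived by Hill-equation modelling.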

[33] = Cell Viability - LYMP2-009 (AID 968);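 note: potency is the fitted concentration of half-maximal effect; cells exposed to compound for 24 h at 37 °C; nearly all actives have a fitted effect of over 55% in size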
[34] = Cell Viability - LYMP2-011 (AID 969); note: potency is the fitted concentration of half-maximal effect; nearly all actives have a fitted effect of over 60% in size
Procedure, shortened: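 In this qHTS cytotoxicity format, compounds are tested across concentrations on human lymphoblastoid cells in complete medium for 24 hours at 37 C. Viability is taken as cellular ATP measured by luciferase luminescence.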

Measured: Potency

Sequence of Cytochrome P450 3A4 (Homo sapiens) (P08684 whole entry, looked up): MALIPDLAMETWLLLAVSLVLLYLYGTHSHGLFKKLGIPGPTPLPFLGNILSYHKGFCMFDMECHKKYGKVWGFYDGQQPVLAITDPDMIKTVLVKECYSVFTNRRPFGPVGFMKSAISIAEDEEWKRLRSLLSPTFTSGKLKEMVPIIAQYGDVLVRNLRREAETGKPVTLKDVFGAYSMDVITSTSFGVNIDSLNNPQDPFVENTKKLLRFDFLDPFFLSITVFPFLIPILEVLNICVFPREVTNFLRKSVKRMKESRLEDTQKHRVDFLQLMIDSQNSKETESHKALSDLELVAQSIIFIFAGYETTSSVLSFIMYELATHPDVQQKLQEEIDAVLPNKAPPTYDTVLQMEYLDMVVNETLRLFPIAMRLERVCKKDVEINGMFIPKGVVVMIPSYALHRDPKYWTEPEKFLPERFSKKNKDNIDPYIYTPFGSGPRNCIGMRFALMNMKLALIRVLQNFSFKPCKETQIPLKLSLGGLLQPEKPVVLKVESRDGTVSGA

CCCCCCCC[N+](CCCCCCCC)(CCCCCCCC)CCCCCCCC
inactive: [7] | [19]
active: [1] 14.5 µM | [2] 7.74 µM | [3] 7.17 µM | [4] 4.92 µM | [5] 10.3 µM | [6] 9.44 µM | [8] 3.16 µM | [9] 3.16 µM | [10] 12.6 µM | [11] 12.6 µM | [12] 7.94 µM | [13] 10 µM | [14] 10 µM | [15] 12.6 µM | [16] 12.6 µM | [17] 12.6 µM | [18] 31.6 µM | [20] 3.98 µM | [21] 6.31 µM | [22] 10 µM | [23] 6.31 µM | [24] 3.98 µM | [25] 3.16 µM | [26] 10 µM | [27] 12.6 µM | [28] 7.94 µM | [29] 3.16 µM | [30] 10 µM | [31] 7.94 µM | [32] 7.94 µM | [33] 3.98 µM | [34] 6.31 µM
